Insulin prom inh: TRM-6 insulin promoter activity inhibition; TRM-6 cells (human fetal islet line), insulin promoter-eGFP reporter, imaging; reporter expression induced with tamoxifen; inhibition, % at 2 µM; 0.9% of 130,000 active; AID 1273;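 active means inhibition above the mean plus 3 SD, with well images judged a real hit on visual review, cut at about 60% in these data, passing the limit was not always enough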
HCT116 bCat-KO: beta-catenin-lacking colon tumor cell growth suppression. HCT116 beta-catenin knockout viability, CellTiter-Glo, 60 h; hits give low values. AID 818. viability, % at 10 µM. 1.5% of 140,000 active;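 active means viability at or under a set limit, the compound median less 4 SD, cut at about 6% in these data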
p97 inhibitor: blocks human p97 ATPase activity; P55072; inhibition, % at 8 µM; recombinant p97 ATPase, Kinase-Glo ATP luminescence, 3 h; 0.42% of 220,000 active; in the data active means inhibition above about 15%
Target sequence (P55072 whole entry, looked up): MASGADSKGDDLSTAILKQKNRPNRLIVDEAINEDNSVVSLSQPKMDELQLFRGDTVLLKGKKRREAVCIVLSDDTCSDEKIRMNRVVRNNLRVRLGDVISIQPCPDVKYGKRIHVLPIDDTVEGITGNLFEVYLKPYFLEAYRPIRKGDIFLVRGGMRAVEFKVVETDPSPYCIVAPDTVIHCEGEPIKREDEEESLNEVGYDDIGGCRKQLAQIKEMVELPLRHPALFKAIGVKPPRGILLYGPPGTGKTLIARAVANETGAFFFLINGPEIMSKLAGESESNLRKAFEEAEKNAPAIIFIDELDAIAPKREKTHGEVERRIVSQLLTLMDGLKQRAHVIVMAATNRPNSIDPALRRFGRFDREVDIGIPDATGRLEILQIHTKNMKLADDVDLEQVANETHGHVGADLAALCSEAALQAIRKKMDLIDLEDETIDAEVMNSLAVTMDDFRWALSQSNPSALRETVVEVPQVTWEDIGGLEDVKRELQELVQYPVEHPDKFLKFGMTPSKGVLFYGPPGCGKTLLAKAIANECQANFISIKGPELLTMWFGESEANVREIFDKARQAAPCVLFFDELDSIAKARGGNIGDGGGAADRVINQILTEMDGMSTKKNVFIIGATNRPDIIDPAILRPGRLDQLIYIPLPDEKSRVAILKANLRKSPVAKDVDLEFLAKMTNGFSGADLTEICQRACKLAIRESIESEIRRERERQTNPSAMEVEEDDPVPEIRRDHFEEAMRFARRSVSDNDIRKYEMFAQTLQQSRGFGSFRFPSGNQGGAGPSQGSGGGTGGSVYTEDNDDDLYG
HCT116 PTEN-null: suppresses growth of cells with PTEN deletion; HCT116 PTEN-null viability, CellTiter-Glo, 60 h; hits give low values; viability, % at 10 µM; 1.2% of 140,000 active;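 active means viability at or below a set limit, 4 SD under the median of all tested compounds, cut at about 3.7% in these data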;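 further: PTEN knockout HCT116 line with beta catenin targeted HCT116 as companion control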
ROMK primary: human ROMK K+ channel modulation, primary screen | AID 1918 | Tet-inducible ROMK, thallium flux fluorescence; actives lie on both sides | 2% of 130,000 active | P48048 | B-score at 10 µM;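 active means signal ratio slope over the read window, or its plate-corrected B-score, at least 3 SD from the plate mean, either direction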;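 further: B-score of the F/F0 ratio slope over 7 to 12 s after thallium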
Lmaj promast: reduces viability of Leishmania major promastigotes; resazurin fluorescence viability; inhibition, % at 10 µM; 9% of 200,000 active; AID 1063; in the data active means inhibition above about 50%;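 further: promastigotes grown with compound for 44 hours at 28 °C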
Hits are given with their value; n = inactive; x = no result shown. Most compounds without a hit are left out; they make up all but 10% or so of the library.

SMILES	Insulin prom inh	HCT116 bCat-KO	p97 inhibitor	HCT116 PTEN-null	ROMK primary	Lmaj promast
O=C(c1cc(-c2ccccc2)n[nH]1)N1CCc2c([nH]c3ccccc23)C1c1ccccn1 (centres undefined)	x	x	n	x	n	85.7
CCCS(=O)(=O)N1CCN(c2ccccn2)CC1	n	n	n	n	n	n
Cc1ccccc1NC(=S)N(Cc1cccnc1)Cc1ccccc1Cl	x	x	n	x	n	92.5
CCOC(=O)c1ccc(NC(=S)N(Cc2cccnc2)Cc2ccco2)cc1	n	x	n	x	n	100
CSC(=CC(=O)c1ccccc1)SC	n	n	n	n	x	85.3
CCOC(=O)c1nnn(-c2nonc2-n2cccc2)c1CN1CCC(C)CC1	n	n	n	n	n	n
CC(=O)Oc1ccc2c(=O)c(Oc3ccccc3)coc2c1OC(C)=O	n	n	n	n	x	n
CCC/C(O)=C1\C(=O)CCCC1=NCCc1c(C)[nH]c2ccc(OC)cc12	n	x	n	x	x	n
O=C(Nc1ccc(S(=O)(=O)Nc2ncccn2)cc1)c1ccc(S(=O)(=O)N2CCCC2)cc1	x	x	n	x	n	n
Cc1ccccc1NC(=O)/C=C/c1cccs1	x	x	n	x	x	n
O=C(COC(=O)C1CC(O)CN1S(=O)(=O)c1ccc(Cl)cc1)c1cccc(Cl)c1 (centres undefined)	n	n	n	n	n	n
COc1ccc(NC(=O)c2ccc(NCCN3C(=O)CCC3=O)c([N+](=O)[O-])c2)cc1	x	x	n	x	n	n
Cc1cc2nc3ccc(=[N+](C)C)cc-3sc2cc1N	x	x	n	x	n	x
CCN(CC)c1nc(SCC(=O)O)nc(N(CC)CC)n1	n	n	15	n	n	n
Cc1ccc(S(=O)(=O)NCCC(=O)Nc2nnc(C)s2)cc1	n	n	n	n	n	n
CC1(C(=O)NCCCN2CCOCC2)Oc2cccnc2NC1=O (centres undefined)	x	x	n	x	n	n
NNC(=O)CCc1ccc(S(=O)(=O)N2CCOCC2)cc1	81.2	x	n	x	n	n
CC1=CC(C)(C)n2c(O)c(C3=NC(=S)NC3=O)c3cc(OC(=O)c4cccc5ccccc45)cc1c32	n	1.8	n	0.9	x	n
O=C(CN1CCCC1)Nc1ccc(Oc2ccc(NC(=O)CN3CCCC3)cc2)cc1	n	n	n	n	n	78.9
O=C(O)Cc1cn(Cc2ccc(F)cc2)c2ccccc12	n	x	n	x	n	n
O=C(N/N=C\c1cccc(Cl)c1)c1ccc(Cn2cc(Br)c([N+](=O)[O-])n2)o1	n	n	n	n	n	n
COc1cc(CN2CCC(C(=O)NC3CCCC3)CC2)cc(Br)c1O	x	n	n	n	x	n
Cn1c(-c2ccccc2)c(/C=N/NC(=O)c2cccnc2)c2ccccc21	n	x	n	x	n	62
Cn1nc(-c2ccc(C(=O)Nc3cccc(Cl)c3)cc2)c2ccccc2c1=O	n	n	n	n	n	n
CO/N=C(\Cn1ncc(N2CCCC2)c(Br)c1=O)c1ccc(Cl)cc1	n	n	n	n	n	70.7
SMILES	Insulin prom inh	HCT116 bCat-KO	p97 inhibitor	HCT116 PTEN-null	ROMK primary	Lmaj promast
CC[n+]1c(/C=C2/C=C(C)CC(C)C2)sc2ccccc21 (centres undefined)	n	x	n	x	x	100
C=C1C(C(=O)Nc2ccccc2)C1C(=O)Nc1ccccc1 (centres undefined)	x	x	n	x	n	x
O=C(COC(=O)c1ccc[n+]([O-])c1)Nc1c(Br)cc([N+](=O)[O-])cc1Br	x	x	n	x	n	61
CN(C)CCC(=O)c1cccc(Br)c1	x	x	n	x	n	52
CN1c2ccccc2C(C)(C)C12CC(c1cccc(S(=O)(=O)N3CCCC3)c1)=NO2 (centres undefined)	n	n	n	n	n	73
COc1ccc(CN2C(=O)NC3(CCCC3)C2=O)cc1F	n	x	n	x	n	n
CC1CCN(CC(O)COC2CC(C)CCC2C(C)C)CC1 (centres undefined)	n	x	n	x	n	89.9
NS(=O)(=O)c1ccc(NC(=S)Nc2ccn(Cc3cccc4ccccc34)n2)cc1	x	x	n	x	n	n
Cn1nc(C(F)(F)F)c(-c2ccc(Br)cc2)c1NC(=O)Nc1ccc(F)cc1F	x	x	n	x	n	x
COc1ccc(OC)c(/C=C/C(=O)N(C)CC(=O)Nc2cc(C)ccc2C)c1	x	n	n	n	x	87
c1ccc2c(c1)CCCC2C1=NCCN1 (centres undefined)	n	0.8	n	0.8	x	n
COc1ccc(/C=N/NC(=O)c2cc(=O)[nH]c3ccccc23)cc1OC	n	x	n	x	n	n
Cc1cccc(S(=O)(=O)c2c(N)n(Cc3ccco3)c3nc4ccccc4nc23)c1	n	n	n	n	-2.9	78
O=C(Cc1ccc(-n2c(=O)c3ccccc3n(Cc3ccccc3Cl)c2=O)cc1)NCC1CCCO1 (centres undefined)	n	x	n	x	n	100
COc1cc(CN2CCN(c3cc(C)ccc3C)CC2)cc([N+](=O)[O-])c1O	n	x	n	x	x	n
O=C(NC(=S)NNC(=O)c1cc2ccccc2cc1O)c1ccco1	x	x	n	x	n	76.3
N/C(=N\OC(=O)CSc1ccccc1)c1cccc([N+](=O)[O-])c1	n	n	n	n	x	81
CCn1cc(S(=O)(=O)Nc2cc(F)ccc2C)cn1	x	x	n	x	n	n
CC(C)n1c(NCc2cc(Cl)ccc2O)nc2ccccc21	x	n	n	n	x	66
COc1cccc(CNn2c(-c3cccc(C)c3)nc3ccccc3c2=O)c1O	x	n	n	n	n	54
Cc1ccc(C)c(N(CC(=O)NN=C2CCN(C)CC2)S(=O)(=O)c2ccccc2)c1	n	n	n	n	n	68.5
O=C1N2CCSC2=NC1(Nc1nccs1)C(F)(F)F (centres undefined)	n	n	n	n	n	n
O=C(/C=C/c1ccco1)c1ccc(NC(=O)C23CC4CC(CC(C4)C2)C3)cc1	x	n	n	n	n	59
COc1ccc(N/C=C\C(=O)c2ccc3c(c2)OCO3)cc1OC	n	n	n	n	x	88
Cc1ccc(/C=N/NC(=O)CN(Cc2ccccc2)S(=O)(=O)c2ccc3c(c2)OCCO3)cc1	n	n	n	n	x	95
SMILES	Insulin prom inh	HCT116 bCat-KO	p97 inhibitor	HCT116 PTEN-null	ROMK primary	Lmaj promast
COc1ccc(C(CC(=O)c2ccc(C)cc2)Nc2ccc([N+](=O)[O-])cc2)cc1 (centres undefined)	n	n	n	n	x	96
Cc1ccc(NC(=S)NCCc2ccccc2)c(C)c1	n	n	n	n	x	80
O=C(NC1CCCCC1)C(c1cccnc1)N(C(=O)CCl)c1ccc(F)cc1 (centres undefined)	x	4.2	n	3.0	n	78
Cc1ccc(/C=C/C(=O)OCc2nc(N)nc(Nc3ccccc3C)n2)o1	n	x	n	x	n	n
CCN1C(=O)/C(=C2/Sc3ccccc3N2CC)S/C1=N\c1ncn[nH]1	x	x	n	x	n	n
CC(=O)NNC(=S)NC(=O)c1ccc(C)cc1	n	x	n	x	x	n
Cn1cc(CC(=O)N2CCN(c3ccccc3F)CC2)c2ccccc21	x	n	n	n	x	n
